Experimental data: the supplement of paper PMC4709259
Counter-ions that a name gives are not always drawn. ± gives the standard deviation.

Experiments:
[1] = test system: Jurkat; experiment: mean cell size (FSC-A) relative to DMSO control (fraction of control); higher = larger cells; details: 48 h
In short: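 Jurkat cells seeded at 600 cells/µl were incubated 1 h, then exposed for 48h to the Enzo Screen-Well FDA Approved Drug Library v2.0 at 25µM in 0.9% (v/v) final DMSO. Drugs that cut counts below 20% of controls were diluted 10-fold and retested, down to 25nM. Cell count and mean cell size (forward scatter area) were read on an Accuri C6 flow cytometer, relative to solvent-only controls. Plates held 6-12 controls; values are means of 3 biological replicates.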

[2] = test system: Jurkat; experiment: cell count relative to DMSO control (fraction of control); higher = more cells (less growth inhibition); details: 48 h

| SMILES | mean cell size [1] | cell count [2] |
| --- | --- | --- |
| C[C@@H](O)[C@H]1C(=O)N2C(C(=O)O)=C(SCCNC=N)C[C@H]12 [Imipenem] (concentration: 25 µM) | 0.883 ± 0.063 | 0.344 ± 0.13 |
| COc1ccc2cc([C@H](C)C(=O)O)ccc2c1 [Naproxen] (concentration: 25 µM) | 0.941 ± 0.041 | 0.661 ± 0.1 |
| CC[C@H](C)[C@H](N)C1=N[C@H](C(=O)N[C@@H](CC(C)C)C(=O)N[C@H](CCC(=O)O)C(=O)N[C@H](C(=O)N[C@H]2CCCCNC(=O)[C@H](CC(N)=O)NC(=O)[C@@H](CC(=O)O)NC(=O)[C@H](Cc3cnc[nH]3)NC(=O)[C@@H](Cc3ccccc3)NC(=O)[C@H]([C@@H](C)CC)NC(=O)[C@@H](CCCN)NC2=O)[C@@H](C)CC)CS1 [Bacitracin] (concentration: 25 µM) | 0.977 ± 0.038 | 0.476 ± 0.09 |
| CCCNCC(O)COc1ccccc1C(=O)CCc1ccccc1 (centres undefined) [Propafenone·HCl] (concentration: 25 µM) | 1.06 ± 0.02 | 0.605 ± 0.13 |
| Cn1ccnc1S [Methimazole] (concentration: 25 µM) | 0.951 ± 0.011 | 0.842 ± 0.092 |
| C=C(c1ccc(C(=O)O)cc1)c1cc2c(cc1C)C(C)(C)CCC2(C)C [Bexarotene] (concentration: 2.5 µM) | 0.942 ± 0.017 | 0.955 ± 0.09 |
| CCCC(=O)Nc1ccc(OCC(O)CNC(C)C)c(C(C)=O)c1 (centres undefined) [Acebutolol·HCl] (concentration: 25 µM) | 1.04 ± 0.041 | 0.798 ± 0.17 |
| CN[C@H](CC(C)C)C(=O)N[C@H]1C(=O)N[C@@H](CC(N)=O)C(=O)N[C@H]2C(=O)N[C@H]3C(=O)N[C@H](C(=O)N[C@H](C(=O)O)c4cc(O)cc(O)c4-c4cc3ccc4O)[C@H](O)c3ccc(c(Cl)c3)Oc3cc2cc(c3O[C@@H]2O[C@H](CO)[C@@H](O)[C@H](O)[C@H]2O[C@H]2C[C@](C)(N)[C@H](O)[C@H](C)O2)Oc2ccc(cc2Cl)[C@H]1O [Vancomycin·HCl] (concentration: 25 µM) | 1.02 ± 0.021 | 1.19 ± 0.13 |
| CNNCc1ccc(C(=O)NC(C)C)cc1 [Procarbazine·HCl] (concentration: 25 µM) | 1.01 ± 0.053 | 0.822 ± 0.1 |
| Cc1cc(C2CCCCC2)n(O)c(=O)c1 [Ciclopirox] (concentration: 2.5 µM) | 1.14 ± 0.032 | 0.395 ± 0.07 |
| CCOc1nc2cccc(C(=O)O)c2n1Cc1ccc(-c2ccccc2-c2nnn[nH]2)cc1 [Candesartan] (concentration: 25 µM) | 1.01 ± 0.042 | 0.901 ± 0.11 |
| CN1CCC[C@H]1c1cccnc1 [Nicotine] (concentration: 25 µM) | 0.936 ± 0.045 | 0.561 ± 0.18 |
| Cc1cn([C@@H]2C[C@@H](O)[C@H](CO)O2)c(=O)[nH]c1=O [Telbivudine] (concentration: 25 µM) | 0.927 ± 0.037 | 1.04 ± 0.17 |
| CC(C)[N+]1(C)[C@@H]2CC[C@H]1CC(OC(=O)C(CO)c1ccccc1)C2 (some centres undefined) [Ipratropium·Br] (concentration: 25 µM) | 1.01 ± 0.029 | 0.704 ± 0.18 |
| CCCCN1C[C@H](O)[C@@H](O)[C@H](O)[C@H]1CO [Miglustat (N-Butyldeoxynojirimycin·HCl)] (concentration: 25 µM) | 0.9757 ± 0.0093 | 0.81 ± 0.045 |
| C[C@@H]1C/C=C/C=C/C=C/C=C/[C@H](O[C@@H]2O[C@H](C)[C@@H](O)[C@H](N)[C@@H]2O)C[C@@H]2O[C@](O)(C[C@@H](O)C[C@H]3O[C@@H]3/C=C/C(=O)O1)C[C@H](O)[C@H]2C(=O)O [Natamycin] (concentration: 25 µM) | 0.951 ± 0.015 | 1.01 ± 0.096 |
| CC(=O)OCC(=O)[C@@]12OC(C)(C)O[C@@H]1C[C@H]1[C@@H]3C[C@H](F)C4=CC(=O)C=C[C@]4(C)[C@@]3(F)[C@@H](O)C[C@@]12C [Fluocinonide] (concentration: 25 µM) | 0.944 ± 0.027 | 0.551 ± 0.03 |
| CC[C@]1(O)C[C@@H]2CN(CCc3c([nH]c4ccccc34)[C@@](C(=O)OC)(c3cc4c(cc3OC)N(C)[C@H]3[C@@](O)(C(=O)OC)[C@H](OC(C)=O)[C@]5(CC)C=CCN6CC[C@]43[C@@H]65)C2)C1 [Vinblastine Sulfate] (concentration: 25 nM) | 0.971 ± 0.031 | 0.0701 ± 0.058 |
| O=C1N=C(O)CN1N=Cc1ccc(-c2ccc([N+](=O)[O-])cc2)o1 [Dantrolene·Na] (concentration: 25 µM) | 1 ± 0.021 | 0.837 ± 0.068 |
| Cc1nccn1CC1CCc2c(c3ccccc3n2C)C1=O (centres undefined) [Ondansetron] (concentration: 25 µM) | 0.97 ± 0.028 | 0.816 ± 0.074 |
| Cc1c2oc3c(C)ccc(C(=O)N[C@@H]4C(=O)N[C@H](C(C)C)C(=O)N5CCC[C@H]5C(=O)N(C)CC(=O)N(C)[C@@H](C(C)C)C(=O)O[C@@H]4C)c3nc-2c(C(=O)N[C@@H]2C(=O)N[C@H](C(C)C)C(=O)N3CCC[C@H]3C(=O)N(C)CC(=O)N(C)[C@@H](C(C)C)C(=O)O[C@@H]2C)c(N)c1=O [Dactinomycin (= Actinomycin D)] (concentration: 25 nM) | 0.784 ± 0.019 | 0.49 ± 0.11 |
| CCOC(=O)[C@H](CCc1ccccc1)N[C@@H](C)C(=O)N1[C@H](C(=O)O)C[C@H]2CCCC[C@@H]21 [Trandolapril] (concentration: 25 µM) | 0.973 ± 0.044 | 0.924 ± 0.12 |
| CC(=O)OCC(=O)[C@@]1(O)CC[C@H]2[C@@H]3CCC4=CC(=O)CC[C@]4(C)[C@H]3C(=O)C[C@@]21C [Cortisone Acetate] (concentration: 25 µM) | 1.01 ± 0.028 | 0.823 ± 0.082 |
| C[n+]1ccccc1/C=N/O [Pralidoxime Chloride] (concentration: 25 µM) | 1.08 ± 0.037 | 0.959 ± 0.1 |

| SMILES | mean cell size [1] | cell count [2] |
| --- | --- | --- |
| CNCCCC12CCC(c3ccccc31)c1ccccc12 [Maprotiline·HCl] (concentration: 2.5 µM) | 0.991 ± 0.018 | 0.788 ± 0.053 |
| CCN(CC)CC(=O)Nc1c(C)cccc1C [Lidocaine·HCl·H2O] (concentration: 25 µM) | 1.01 ± 0.033 | 1.03 ± 0.14 |
| N#Cc1ccc(C(c2ccc(C#N)cc2)n2cncn2)cc1 [Letrozole] (concentration: 25 µM) | 1.01 ± 0.028 | 0.798 ± 0.019 |
| CN(C)CC[C@@H](c1ccc(Cl)cc1)c1ccccn1 [Dexchlorpheniramine Maleate] (concentration: 25 µM) | 0.964 ± 0.033 | 0.526 ± 0.17 |
| NC(=O)Cc1cccc(C(=O)c2ccccc2)c1N [Nepafenac] (concentration: 25 µM) | 0.934 ± 0.019 | 0.727 ± 0.025 |
| Cc1[nH]cnc1CN1CCc2c(c3ccccc3n2C)C1=O [Alosetron·HCl] (concentration: 25 µM) | 0.954 ± 0.059 | 0.592 ± 0.12 |
| CC(C)NCC(O)c1ccc(NS(C)(=O)=O)cc1 (centres undefined) [Sotalol·HCl] (concentration: 25 µM) | 0.893 ± 0.059 | 0.268 ± 0.17 |
| C[C@]12C=CC(=O)N[C@@H]1CC[C@@H]1[C@@H]2CC[C@]2(C)[C@@H](C(=O)Nc3cc(C(F)(F)F)ccc3C(F)(F)F)CC[C@@H]12 [Dutasteride] (concentration: 25 µM) | 0.983 ± 0.052 | 0.636 ± 0.17 |
| O=P(O)(O)C(O)(Cn1ccnc1)P(=O)(O)O [Zoledronic Acid Monohydrate] (concentration: 25 µM) | 0.938 ± 0.031 | 0.296 ± 0.11 |
| C[N+](C)(C)CC(=O)O [Betaine] (concentration: 25 µM) | 0.945 ± 0.047 | 0.449 ± 0.066 |
| CC(C)[C@H](N)C(=O)OCC(CO)OCn1cnc2c(=O)[nH]c(N)nc21 (some centres undefined) [Valganciclovir·HCl] (concentration: 25 µM) | 1.06 ± 0.054 | 0.892 ± 0.099 |
| CC(CCc1ccc(O)cc1)NCCc1ccc(O)c(O)c1 (centres undefined) [Dobutamine·HCl] (concentration: 25 µM) | 0.952 ± 0.042 | 0.464 ± 0.13 |
| Nc1ccc(O)c(C(=O)O)c1 [Mesalamine (5-Aminosalicylic Acid)] (concentration: 25 µM) | 0.912 ± 0.019 | 1 ± 0.046 |
| Cc1ccccc1C(=O)Nc1ccc(C(=O)N2CCCC(O)c3cc(Cl)ccc32)c(C)c1 (centres undefined) [Tolvaptan] (concentration: 25 µM) | 0.951 ± 0.055 | 0.95 ± 0.028 |
| CN(C)CCc1c[nH]c2ccc(CS(=O)(=O)N3CCCC3)cc12 [Almotriptan] (concentration: 25 µM) | 0.95 ± 0.053 | 0.62 ± 0.18 |
| CCS(=O)(=O)CCn1c([N+](=O)[O-])cnc1C [Tinidazole] (concentration: 25 µM) | 0.992 ± 0.049 | 0.528 ± 0.018 |
| CCCCc1oc2ccccc2c1C(=O)c1cc(I)c(OCCN(CC)CC)c(I)c1 [Amiodarone·HCl] (concentration: 2.5 µM) | 1.05 ± 0.018 | 0.616 ± 0.12 |
| CC[C@@H](CO)NCCN[C@@H](CC)CO [Ethambutol Dihydrochloride] (concentration: 25 µM) | 1.02 ± 0.064 | 0.721 ± 0.18 |
| Nc1cccc2c1CN(C1CCC(=O)NC1=O)C2=O (centres undefined) [Lenalidomide] (concentration: 25 µM) | 0.951 ± 0.021 | 1.03 ± 0.11 |
| CC1(C)O[C@@H]2C[C@H]3[C@@H]4CCC5=CC(=O)CC[C@]5(C)[C@@]4(F)[C@@H](O)C[C@]3(C)[C@]2(C(=O)CCl)O1 [Halcinonide] (concentration: 25 µM) | 0.914 ± 0.03 | 0.883 ± 0.12 |
| C[C@H](CS)C(=O)N1CCC[C@H]1C(=O)O [Captopril] (concentration: 25 µM) | 0.951 ± 0.029 | 1.01 ± 0.099 |
| CN1CCC(=C2c3ccccc3CC(=O)c3sccc32)CC1 [Ketotifen Fumarate] (concentration: 25 µM) | 0.96 ± 0.017 | 0.856 ± 0.071 |
| CCC(=O)OCC(=O)[C@@]1(OC(=O)CC)[C@@H](C)C[C@H]2[C@@H]3CCC4=CC(=O)C=C[C@]4(C)[C@@]3(Cl)[C@@H](O)C[C@@]21C [Beclomethasone Dipropionate] (concentration: 25 µM) | 0.913 ± 0.049 | 0.774 ± 0.07 |
